USP7 block: inhibitors of human USP7 deubiquitinase | purified USP7, Ub-rhodamine cleavage fluorescence | inhibition, % at 20 µM | 47,000 compounds, 0.3% hits | AID 1645854, 2021
Target sequence (Q93009 whole entry, looked up): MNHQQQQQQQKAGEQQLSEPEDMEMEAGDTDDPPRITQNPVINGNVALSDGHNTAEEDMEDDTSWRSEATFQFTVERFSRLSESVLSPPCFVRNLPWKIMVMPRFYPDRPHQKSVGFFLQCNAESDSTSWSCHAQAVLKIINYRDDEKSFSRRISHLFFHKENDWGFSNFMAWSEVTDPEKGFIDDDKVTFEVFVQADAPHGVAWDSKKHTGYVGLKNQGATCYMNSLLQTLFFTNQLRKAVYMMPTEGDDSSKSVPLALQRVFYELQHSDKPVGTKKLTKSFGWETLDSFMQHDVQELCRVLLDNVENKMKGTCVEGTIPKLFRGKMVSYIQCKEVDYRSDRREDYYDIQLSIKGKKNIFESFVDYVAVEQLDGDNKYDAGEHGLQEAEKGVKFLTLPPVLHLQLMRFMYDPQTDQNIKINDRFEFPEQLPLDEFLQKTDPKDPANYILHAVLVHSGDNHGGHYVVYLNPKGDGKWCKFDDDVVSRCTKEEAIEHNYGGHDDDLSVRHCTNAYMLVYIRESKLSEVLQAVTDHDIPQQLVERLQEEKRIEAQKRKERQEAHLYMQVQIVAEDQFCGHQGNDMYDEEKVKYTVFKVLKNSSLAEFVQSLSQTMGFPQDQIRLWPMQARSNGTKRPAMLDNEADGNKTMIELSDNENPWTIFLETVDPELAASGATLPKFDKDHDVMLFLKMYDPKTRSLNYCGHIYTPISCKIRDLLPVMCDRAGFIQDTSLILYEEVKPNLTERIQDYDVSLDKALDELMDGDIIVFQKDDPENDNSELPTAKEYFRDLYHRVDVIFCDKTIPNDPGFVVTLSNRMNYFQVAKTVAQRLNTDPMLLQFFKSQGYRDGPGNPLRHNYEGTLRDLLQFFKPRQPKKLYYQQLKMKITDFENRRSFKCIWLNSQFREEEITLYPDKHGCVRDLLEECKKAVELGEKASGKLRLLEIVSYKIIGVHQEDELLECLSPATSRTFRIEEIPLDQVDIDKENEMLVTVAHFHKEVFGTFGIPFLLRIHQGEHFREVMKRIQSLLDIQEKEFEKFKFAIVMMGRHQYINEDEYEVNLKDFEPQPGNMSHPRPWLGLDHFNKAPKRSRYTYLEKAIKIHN
UCHL1 inh: inhibitors of human UCHL1 deubiquitinase | purified UCHL1, Ub-rhodamine cleavage fluorescence | AID 1645859, 2021 | Ubiquitin carboxyl-terminal hydrolase isozyme L1 (Homo sapiens), P09936 | 47,000 compounds, 0.2% hits | inhibition, % at 20 µM
OTUD3 block: inhibitors of human OTUD3 deubiquitinase; OTU domain-containing protein 3 (Homo sapiens), Q5T2D3; purified OTUD3, Ub-rhodamine fluorescence, 2 h; inhibition, % at 25 µM; 47,000 compounds, 0.7% hits
Of the large screens only hits and unclear results are named; the others gave an inactive call. Hits are enriched below; roughly 0.83% of the tested compounds scored in any of these assays. Rule as the data show it: active = inhibition above about 30%; inactive = the rest.

COc1ccc(NC(=O)c2nnc(C(=O)NCCN3CCCCCC3)s2)cc1	OTUD3 block 33.6
CO[C@H]1C[C@@H]2CC[C@@H](C)[C@@](O)(O2)C(=O)C(=O)N2CCCC[C@H]2C(=O)O[C@@H]([C@H](C)C[C@@H]2CC[C@@H](O)[C@H](OC)C2)CC(=O)[C@H](C)/C=C(\C)[C@@H](O)CC(=O)[C@H](C)C[C@H](C)/C=C/C=C/C=C/1C	none
Cc1nn(-c2ccc(F)cc2)c(C)c1S(=O)(=O)N1CCC(C)CC1	none
COc1cccc(/C=C/c2nc(C#N)c(N3CCN(C(=O)c4cccs4)CC3)o2)c1	none
O=C(c1ccc(Cl)cc1)N(c1ccccn1)C1CCCCC1	USP7 block 51.6, OTUD3 block 43.7
CCC(C)NC(=O)Cn1cc(-c2nnc(CN3CCC(C)CC3)o2)c2ccccc21 (configuration not stated)	none
O=C(CSc1n[nH]c2nc3ccccc3n12)Nc1ccc2[nH]c(=O)[nH]c2c1	none
O=C(NC1(O)C(=O)c2ccccc2C1=O)c1cccc2c1-c1ccccc1C2=O	none
CCCCCCCCCCCC(O)CC(=O)N[C@@H](CC(C)C)C(=O)N[C@H](CCC(=O)O)C(=O)N[C@H]1C(=O)N[C@H]([C@@H](C)CC)C(=O)NC(CC(C)C)C(=O)N[C@H](CO)C(=O)N[C@@H](CC(C)C)C(=O)N[C@@H](CC(C)C)C(=O)N[C@H](CO)C(=O)N[C@@H](C(C)C)C(=O)O[C@@H]1C (some centres not stated)	USP7 block 38.7, OTUD3 block 44.3
N#Cc1ccc(-c2ccc(OCC(=O)Nc3ccc4c(c3)OCO4)cc2)cc1	none
CCCCCCCC[C@@H](C)[C@@H]1OC(=O)[C@H](CO)NC(=O)[C@H](C(=O)c2c[nH]c3ccccc23)NC(=O)[C@@H](CCC(=O)O)NC(=O)[C@H]1C	none
O=C(Nc1ccc(-n2cccc2)cc1)c1cccc([N+](=O)[O-])c1	none
CC(NC(=O)c1ccccc1)c1nc2ccccc2n1CC(=O)Nc1ccc2c(c1)OCO2 (configuration not stated)	none
Cc1ccc(C(=O)N2CC(C(=O)NC3CCCC3)C3(CCOCC3)C2)cc1C (configuration not stated)	none
COc1cc(NC(=O)Cc2cn3ccccc3n2)cc(OC)c1	none
COc1ccc(CNc2c(S(=O)(=O)c3ccccc3)cnc3ccccc23)cc1	none
Cc1ccc(NC(=O)Cn2cc(S(=O)(=O)N3CCCCC3)ccc2=O)cc1	none
O=C(O)c1ccc(Cl)c(NC(=O)C(Sc2cccc(NC(=O)c3cccc(Cl)c3)c2)c2ccccc2)c1 (configuration not stated)	none
CCOc1ccc(C2/C(=C(\O)c3ccccc3)C(=O)C(=O)N2c2nc3ccc(F)cc3s2)cc1 (configuration not stated)	USP7 block 72.0
O=c1[nH]c2c(cc1CNc1ccc(Cl)cc1)c(-c1cccc(F)c1)nn2-c1ccccc1	none
Cc1ccc(NCc2cc3c(-c4cccc(F)c4)nn(-c4ccccc4)c3[nH]c2=O)cc1C	USP7 block 51.3
Cc1cc(C)nc(NCCC(=O)N2CCC3(CC=CCOC3)CC2)n1	none
COc1ccccc1OCCSc1nnc(-c2ccc3c(c2)OCCCO3)n1C	USP7 block 77.9
Cc1ccc(Cn2nc(C)cc2C(=O)Nc2cccc(C(F)(F)F)c2)cc1	none
Cn1c(SCCOc2ccccc2Cl)nnc1-c1ccc2c(c1)OCCO2	none
Fc1ccccc1N1CCN(c2ncc3c(n2)CCN(Cc2ccccn2)C3)CC1	none
Cc1ccc2nc(CNc3ccc(F)cc3C)cc(=O)n2c1	UCHL1 inh 31.7, OTUD3 block 42.0
O=C(Cn1c(=O)n(CCCC(=O)N2CC=C(c3ccccc3)CC2)c(=O)c2ccccc21)NCCC1=CCCCC1	OTUD3 block 37.4
Cc1ccc(CNC(=O)c2cnc3ccccc3n2)cc1	OTUD3 block 30.2
O=C(NCc1ccc(F)cc1)c1cnc2ccccc2n1	none
O=C(Nc1ccccc1)C1COc2ccccc2C1 (configuration not stated)	none
Cc1ccc(NC(=O)Nc2ccc(C)n(CC(=O)Nc3ccc(C)c(C)c3)c2=O)cc1	USP7 block 42.8
O=S(=O)(c1cccc(Cl)c1)N1CCN(c2cnn3cnnc3c2)CC1	none
CCOc1ccc2nc(-n3nc(C)c4c3NC(=O)CC4c3cc(F)ccc3F)sc2c1 (configuration not stated)	none
COc1ccccc1NS(=O)(=O)c1cccc(NC(=O)CCc2nc3ccccc3s2)c1	none
CC(Sc1n[nH]c2nc3ccccc3n12)C(=O)Nc1ccc2c(c1)OCCO2 (configuration not stated)	OTUD3 block 34.0
Cc1cc(-c2nccn2C)nc(C2CCCN2c2ccnc(C)n2)n1 (configuration not stated)	none
CCOc1ccc(NC(=O)COc2cccc(-n3cnnn3)c2)cc1	none
NC(=O)c1ccccc1NCc1cc(=O)n2cc(Cl)ccc2n1	none
Cn1cc(NC(=O)Nc2cccc3ccccc23)c2ccccc21	none
O=C(COc1ccccc1)Nc1ccc(-c2nc3cnccc3o2)c(O)c1	USP7 block 36.2
Cc1nnc(C(=O)Nc2cccc(C(=O)NCCN3CCCCCC3)c2)s1	none
Cc1ccc(C(=O)O)cc1NC(=O)C(Sc1cccc(NC(=O)c2ccccc2C)c1)c1ccccc1 (configuration not stated)	OTUD3 block 49.3
O=c1[nH]c2c(cc1CNc1ccc(Oc3ccccc3)cc1)c(-c1ccc(F)cc1)nn2-c1ccccc1	USP7 block 50.0, UCHL1 inh 40.5
CN(Cc1ccc2c(c1)OCO2)C(=O)c1cccc(N2CCCC2=O)c1	none
O=C(O)C1C(C(=O)Nc2ccccc2)C2(c3ccccc3)C(=O)C1(c1ccccc1)C(c1ccccc1)=C2c1ccccc1 (configuration not stated)	USP7 block 65.7, OTUD3 block 64.2
O=C(/C=C/C=C/C=C/C1CCCCC1)NC1=C[C@@](O)(/C=C/C=C/C=C/C(=O)NC2=C(O)CCC2=O)[C@@H]2O[C@@H]2C1=O	USP7 block 44.9, UCHL1 inh 47.0, OTUD3 block 72.8
Cc1nn(-c2cccc(Cl)c2)c(Cl)c1/C=C/C(=O)c1ccc2c(c1)OCCO2	none
Cc1cccc(NC(=O)Nc2ccc(C)n(CC(=O)N3CCCCC3)c2=O)c1	none
COc1ccc(-c2nn(-c3ccccc3)c3[nH]c(=O)c(CNCc4cccs4)cc23)cc1OC	none
CCOC(=O)c1ccc(Oc2nc(C)nc3sc(C)c(C)c23)cc1	none
CCc1cc(=O)oc2c(C)c(OCC(=O)N3CCC4(O)CCCCC4C3)ccc12 (configuration not stated)	none
O=C(Cn1c(=O)n(Cc2ccc3c(c2)OCO3)c(=O)c2ccccc21)c1ccccc1	none
Cc1cc(C(=O)NC2(O)C(=O)c3ccccc3C2=O)n(C)n1	UCHL1 inh 30.6
C[C@@H]1/C=C/CC/C=C/C(=O)[C@H](C)[C@@H]2CC[C@@H](C)[C@@](O)(O2)C(=O)C(=O)N2CCCC[C@H]2C(=O)O[C@H]([C@H](C)C[C@@H]2CC[C@@H](O)[C@H](O)C2)CC1	OTUD3 block 43.2
CCOC(=O)c1ccc(Oc2sccc2[N+](=O)[O-])cc1	USP7 block 85.0
O=C(c1cc2c(s1)-c1ccccc1S(=O)(=O)C2)N1CCN(c2ccccc2F)CC1	none
COc1ccccc1-c1cc(CNCCN)n(Cc2ccc3ccccc3c2)n1	none
Cc1ccc(-c2nc(N3CCCC(O)C3)ncc2-c2cnccn2)s1 (configuration not stated)	none
Fc1cc(F)c2[nH]cc(-c3nnnn3-c3ccc4ccccc4c3)c2c1	none
